Structures are written as SMILES. In all, about 320,000 compounds went through this assay and about 2,100 (0.66%) were called active. Roughly 53% stayed inconclusive and do not appear here. The call rests on the fitted dose curve; in most records, active means well fitted inhibition curve with a large enough effect in the signal ratio, with a control signal flat (not every such curve was filed as active); inconclusive means small, poorly fitted or top-dose-only effect, or effect the other way, or a change in a side signal; inactive means flat fitted curve, though single readings scatter; the % refers to the signal ratio. The sample as a whole holds a higher share of actives than the screen did.
Potency means the concentration at half of the fitted maximal effect.

A short description of this experiment: qHTS Assay for Lipid Storage Modulators in Drosophila S3 Cells.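 On cell number change: cells counted by Cell Tracker Red CMTPX staining in the red channel.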 On lipid storage change, negative = inhibition: on the % scale 0 is the no-effect control and ±100 the full control effect. As to conditions: BODIPY lipid droplet fluorescence, 18-24 h, cells fed with added oleic acid; cell number change: measured here: cell count max response; series mostly up to 46.1 µM; lipid storage change, negative = inhibition: at the top concentration. Put shortly:
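Laser-scanning cytometry quantifies lipid droplet accumulation (500–530 nm total intensity; droplet/cell object ratio) in oleic acid-fed (400 uM added) Drosophila S3 cells treated with a concentration series. 20 uM Triacsin C defined 100% inhibition.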
In the case of `Cc1cccc(N(NC(=O)C(C)(C)O)C(=O)c2ccccc2)c1`, the “lipid storage change, negative = inhibition” value is -3.6% (inactive) and the cell number change was 7.68%. For `Cc1ccc(C(=O)NC(C(=O)OCc2cn3cc(Cl)ccc3n2)C(C)C)cc1` (stereo unspecified), the Potency was 5.17 µM (active) and the cell number change is 6.32%.

On to `COCCN(C(=O)CCC(=O)Nc1cc(C)on1)C(C(=O)NC1CCCC1)c1ccccc1C` (stereo unspecified), for which the “lipid storage change, negative = inhibition” value was 7.32% (inactive) and the cell number change worked out at 7.81%. Taken in the same sequence, the figures for `CN(Cc1ccccc1)S(=O)(=O)c1cccs1` were -3.38% (inactive) and 5.69%. Taken in the same sequence, the figures for `CCc1nc(SCC(=O)Nc2ccc(F)cc2)c2c(=O)n(C)c(=O)n(C)c2n1` were -28.8% (inactive) and 7.11%. The matching figures for `Cc1cccc(NC(=O)C(c2ccccc2Cl)N2CCOCC2)c1` (stereo unspecified): 2.74% (inactive) and 14.2%. With `COc1nc(OC)nc(N2CCC(C(=O)Nc3cccc4c3CCCC4)CC2)n1`, the “lipid storage change, negative = inhibition” value is 20.9% (inactive) and the cell number change was -6.45%. `CCc1cc2c(=O)c(-c3nc4ccccc4n3C)c(C)oc2c(CN2CCOCC2)c1O`: the outcome was inactive. With `CC(CNC(=O)CCCn1ncn2c(cc3occc32)c1=O)c1ccccc1` (stereo unspecified), the result was inactive and the cell number change was 24%. Take `COc1ccc(C2CC(c3ccccc3)=NN2C(=O)CSc2ncccn2)cc1` (stereo unspecified): the Potency is 18.4 µM (active) and the cell number change is -10.6%. Take `CN1CCN(CC(=O)Nc2nc(-c3c[nH]c4ccccc34)cs2)CC1`: the “lipid storage change, negative = inhibition” value was 17.6% (inactive) and the cell number change is -11.4%. Turning to `Cc1ccc(C(C(=O)NCc2ccc(F)cc2)N(Cc2ccco2)C(=O)c2snc(C(N)=O)c2N)o1` (stereo unspecified), the Potency is 13 µM (active) and the cell number change is -23%. For `CN(C)c1ncc(S(=O)(=O)c2ccccc2)c(=O)[nH]1`, the “lipid storage change, negative = inhibition” value was -2.86% (inactive) and the cell number change was 19.4%. Take `O=C1CSC(c2cccnc2)N1c1ccc(Cl)cc1` (stereo unspecified): the compound was called inactive and the cell number change is -17.2%.

In the case of `COc1cc(/C=C/C(=O)N2C(=O)c3cccc(N)c3C2=O)cc(OC)c1OC`, the Potency was 5.17 µM (active) and the cell number change turned out to be -14.5%. Turning to `O=C(C1CSC2(c3ccc(F)cc3)CCC(=O)N12)N1CCCCCC1` (stereo unspecified), the Potency is 18.4 µM (active) and the cell number change is -5.6%. On to `COc1cccc(/C=N/NC(N)=S)c1OS(=O)(=O)c1ccccc1`, for which the “lipid storage change, negative = inhibition” value was -5.43% (inactive) and the cell number change came out at -16.4%. Turning to `Cc1cccc(C(=O)Nc2ccc(C(=O)/C=C/c3ccncc3)cc2)c1`, the Potency is 6.51 µM (active) and the cell number change is -3.72%.

As for `CC(=O)c1ccc(NC(=S)N2CCC(Cc3ccccc3)CC2)cc1`, the “lipid storage change, negative = inhibition” value was -2.69% (inactive) and the cell number change was found to be -2.62%. Taken in the same sequence, the figures for `CCc1nnc(NC(=O)CSc2nnc(-c3c[nH]c4ccccc34)n2C)s1` were 3.62% (inactive) and 4.19%. For the compound `CC(=O)Nc1ccc(C(=O)N/N=C/c2cccnc2)cc1`, the “lipid storage change, negative = inhibition” value was 12.5% (inactive) and the cell number change was 0.939%. On to `CC(C)(C)NC(=O)CN(C(=O)C(=O)Nc1ccc2c(c1)OCCO2)C(C)(C)C`, for which the “lipid storage change, negative = inhibition” value is -0.996% (inactive) and the cell number change is -1.34%. Taken in the same sequence, the figures for `Cc1ccc(CNC(=O)/C=C/C(=O)O)cc1` were -3.52% (inactive) and 15%. For `Cc1ccnc(NC(=O)/C=C/c2cccs2)c1`, the “lipid storage change, negative = inhibition” value is -0.722% (inactive) and the cell number change worked out at -3.66%.

Consider `CCOCc1[nH]c(=S)[nH]c(=O)c1Cc1ccc(OCC)cc1`, for which the “lipid storage change, negative = inhibition” value is -24.1% (inactive) and the cell number change stood at 9.42%. As for `O=C(COc1ccc([N+](=O)[O-])cc1)Nc1ccc(N2CCN(C(=O)c3ccco3)CC2)cc1`, the Potency was 2.06 µM (active) and the cell number change was -6.49%.

As to `CC(C(=O)NCCc1ccc(Cl)cc1)n1c(=O)c2cccn2c2cccnc21` (stereo unspecified), the Potency is 0.517 µM (active) and the cell number change was -6.73%. As for `COc1cccc2cc(C(=O)Oc3ccccc3)c(=O)oc12`, the “lipid storage change, negative = inhibition” value is -22.4% (inactive) and the cell number change was -11.3%.

In the case of `Cc1cccc(NS(=O)(=O)c2ccc(C(=O)N3CCC3)cc2)c1C`, the “lipid storage change, negative = inhibition” value was 21.3% (inactive) and the cell number change was 19.3%.

In the case of `Cc1cc(C)cc(NC(=O)N2CCC(NC(=O)c3ccccc3C)CC2)c1`, the “lipid storage change, negative = inhibition” value is 0.091% (inactive) and the cell number change was determined as 4.64%. Taken in the same sequence, the figures for `O=C(Nc1cccc(NC(=O)c2ccccc2[N+](=O)[O-])n1)c1ccccc1[N+](=O)[O-]` were -1.54% (inactive) and -14.1%. The matching figures for `O=C(CC1Sc2ccccc2NC1=O)NCc1ccccc1` (stereo unspecified): 9.46% (inactive) and 0.893%.

For the compound `COc1ccc(N(CC(=O)N2CCN(Cc3ccc4c(c3)OCO4)CC2)S(C)(=O)=O)cc1OC`, the “lipid storage change, negative = inhibition” value is 0.719% (inactive) and the cell number change turned out to be 14.4%. On to `C1CCC(OCCN2CCN(CCOC3CCCCC3)CC2)CC1`, for which the Potency was 25.9 µM (active) and the cell number change was 6%.

In the case of `CCc1ccc(C(C(=O)NCc2ccc(F)cc2)N(C(=O)c2csnn2)C2CC2)cc1` (stereo unspecified), the compound was classed as inactive and the cell number change was -0.952%. For the compound `NC(=O)CSc1nccn1Cc1ccccc1`, the “lipid storage change, negative = inhibition” value is 4.18% (inactive) and the cell number change was found to be -3.05%. `Nc1nonc1-n1nnc(C(=O)N/N=C/c2cccc(Cl)c2Cl)c1CN1CCCC1`: the result was inactive and the cell number change was 16.7%. As to `COc1ccccc1/C=C/C1(C(=O)NC2CCCC2)CC(=O)N1c1ccc(F)cc1` (stereo unspecified), the “lipid storage change, negative = inhibition” value was -14.5% (inactive) and the cell number change is -14.3%.

For the compound `Cc1cc2c(cc1S(=O)(=O)N(C)c1ccccc1)n(C)c(=O)n2C`, the “lipid storage change, negative = inhibition” value is -21.6% (inactive) and the cell number change was 9.55%.

`CCOC(=O)COc1ccc(Br)cc1/C=C1\SC(N)=NC1=O`: the Potency was 5.8 µM (active) and the cell number change was -21.5%.

For the compound `O=C(Nc1ccccn1)c1sc2cccc(F)c2c1Cl`, the “lipid storage change, negative = inhibition” value was 1.57% (inactive) and the cell number change worked out at 9.28%. In the case of `CC(=O)N=c1c(C#N)cc2c(=O)n3cccc(C)c3nc2n1CCCOC(C)C`, the “lipid storage change, negative = inhibition” value was 5.07% (inactive) and the cell number change came to 13.1%. Taken in the same sequence, the figures for `Cc1noc(C)c1COC(=O)c1cc(S(=O)(=O)N2CCOCC2)ccc1F` were 16% (inactive) and 4.32%. The matching figures for `O=C(NNC(=O)C1CC1)c1cc(Cl)nc2ccccc12`: 12% (inactive) and 13.7%. The matching figures for `COC(C[C@H](O)[C@H](C)[C@H](O)COCc1ccccc1)OC`: -0.509% (inactive) and 11.5%. Take `Cc1ccc(P(=O)(OCCN2CCOCC2)C(C)(C)C)o1` (stereo unspecified): the “lipid storage change, negative = inhibition” value was -11.2% (inactive) and the cell number change came out at -0.698%.

The values above are taken from PubChem BioAssay AID2685 (National Center for Advancing Translational Sciences (NCATS), 2010).
